Experimental findings from publication PMC7862700, “An all-to-all approach to the identification of sequence-specific readers for epigenetic DNA modifications on cytosine” are described below.

What all share (test): DAPPL (digital affinity profiling via proximity ligation, sequencing); 10 mM Tris-HCl pH 7.5, 50 mM NaCl, 1 mM DTT, 4% glycerol, room temperature, 30 min; GST-TFs on glutathione beads, 16-mer random dsDNA library, 0.1% formaldehyde crosslink after washing; high values mean tight binding
In one experiment the target is T1, FLI1 (Homo sapiens, UniProt Q01543 1-452).
T1 sequence: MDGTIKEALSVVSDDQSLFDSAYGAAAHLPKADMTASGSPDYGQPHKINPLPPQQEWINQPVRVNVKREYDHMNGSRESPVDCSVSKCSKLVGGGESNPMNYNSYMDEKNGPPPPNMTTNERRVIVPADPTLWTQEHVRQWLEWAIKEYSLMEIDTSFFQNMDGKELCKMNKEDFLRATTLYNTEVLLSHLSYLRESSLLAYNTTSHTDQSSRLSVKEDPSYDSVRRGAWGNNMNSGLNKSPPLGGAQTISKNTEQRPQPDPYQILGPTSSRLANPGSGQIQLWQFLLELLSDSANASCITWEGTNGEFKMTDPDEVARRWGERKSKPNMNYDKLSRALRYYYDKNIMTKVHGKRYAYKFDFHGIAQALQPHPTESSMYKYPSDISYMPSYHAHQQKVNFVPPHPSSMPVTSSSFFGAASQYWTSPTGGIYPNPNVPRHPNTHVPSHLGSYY
To be noted: protein: recombinant; tags: N-terminal GST; dsDNA, one strand shown. In outline:
(§1)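 Binding signal is each hexamer's read frequency for a factor divided by its frequency in the tag-only sample. The factors were GST-fused human transcription factors from yeast, captured on glutathione beads, DNA-barcoded and pooled with that sample. Pools were incubated with 200 nmole of a random double-stranded 16-mer DNA library in Tris/NaCl/DTT/glycerol buffer at room temperature for 30 min, then washed, crosslinked with 0.1% formaldehyde, proximity-ligated with BsaI/T4 ligase (1 h, 37 °C), PCR-amplified and sequenced on an Illumina NextSeq500.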

The next experiment deals with T2, ELK1 (Homo sapiens, UniProt P19419 1-428).
T2 sequence: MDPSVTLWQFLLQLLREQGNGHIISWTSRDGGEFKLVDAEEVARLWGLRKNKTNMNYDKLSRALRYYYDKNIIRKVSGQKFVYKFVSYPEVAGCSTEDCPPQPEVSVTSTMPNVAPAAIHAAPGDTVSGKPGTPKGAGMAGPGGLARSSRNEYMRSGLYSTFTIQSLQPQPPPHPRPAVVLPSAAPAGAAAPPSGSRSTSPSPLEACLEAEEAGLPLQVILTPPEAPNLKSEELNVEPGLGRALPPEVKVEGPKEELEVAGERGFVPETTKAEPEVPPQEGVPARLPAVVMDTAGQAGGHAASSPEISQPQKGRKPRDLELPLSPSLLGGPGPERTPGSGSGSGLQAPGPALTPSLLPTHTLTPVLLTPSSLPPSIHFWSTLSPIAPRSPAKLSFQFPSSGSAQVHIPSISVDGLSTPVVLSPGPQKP
To be noted: protein: recombinant; tags: N-terminal GST; dsDNA, one strand shown. The method in brief:
as §1

A further experiment concerns the target T3, GABPA (Homo sapiens, UniProt Q06546 1-454).
T3 sequence: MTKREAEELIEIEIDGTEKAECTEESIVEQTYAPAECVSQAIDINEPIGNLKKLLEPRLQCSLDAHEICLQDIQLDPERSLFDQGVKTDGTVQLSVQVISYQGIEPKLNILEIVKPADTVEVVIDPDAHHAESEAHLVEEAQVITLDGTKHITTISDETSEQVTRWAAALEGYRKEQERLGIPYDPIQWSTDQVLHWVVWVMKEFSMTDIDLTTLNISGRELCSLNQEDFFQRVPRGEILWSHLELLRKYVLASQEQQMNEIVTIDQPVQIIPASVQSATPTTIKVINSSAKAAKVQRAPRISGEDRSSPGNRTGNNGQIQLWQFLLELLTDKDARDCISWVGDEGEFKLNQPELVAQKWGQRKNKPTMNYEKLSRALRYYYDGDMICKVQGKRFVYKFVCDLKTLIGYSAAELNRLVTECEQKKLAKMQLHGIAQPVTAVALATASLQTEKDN
The following applies: protein: recombinant; tags: N-terminal GST; dsDNA, one strand shown. The method in brief: as §1

A further experiment deals with T4, ERG (Homo sapiens, UniProt P11308 1-479).
T4 sequence: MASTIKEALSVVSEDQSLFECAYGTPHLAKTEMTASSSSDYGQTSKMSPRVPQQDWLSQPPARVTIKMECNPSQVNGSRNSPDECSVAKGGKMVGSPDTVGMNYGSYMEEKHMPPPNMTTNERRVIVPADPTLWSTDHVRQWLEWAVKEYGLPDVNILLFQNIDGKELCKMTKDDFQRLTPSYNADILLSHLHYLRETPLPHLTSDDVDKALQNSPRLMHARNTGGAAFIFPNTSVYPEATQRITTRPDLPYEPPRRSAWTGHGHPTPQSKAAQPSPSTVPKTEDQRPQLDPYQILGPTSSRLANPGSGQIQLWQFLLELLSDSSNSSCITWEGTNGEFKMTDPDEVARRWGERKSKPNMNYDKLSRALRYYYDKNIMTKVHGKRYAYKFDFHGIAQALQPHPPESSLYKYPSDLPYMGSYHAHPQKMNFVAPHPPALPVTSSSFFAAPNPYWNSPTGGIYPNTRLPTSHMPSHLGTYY
The following applies: protein: recombinant; tags: N-terminal GST; dsDNA, one strand shown. The method in brief: as §1

A further experiment deals with ELF1 (Homo sapiens, UniProt P32519 1-619). The following applies: protein: recombinant; tags: N-terminal GST; dsDNA, one strand shown. The method in brief: as §1
ELF1, sequence (P32519 whole entry): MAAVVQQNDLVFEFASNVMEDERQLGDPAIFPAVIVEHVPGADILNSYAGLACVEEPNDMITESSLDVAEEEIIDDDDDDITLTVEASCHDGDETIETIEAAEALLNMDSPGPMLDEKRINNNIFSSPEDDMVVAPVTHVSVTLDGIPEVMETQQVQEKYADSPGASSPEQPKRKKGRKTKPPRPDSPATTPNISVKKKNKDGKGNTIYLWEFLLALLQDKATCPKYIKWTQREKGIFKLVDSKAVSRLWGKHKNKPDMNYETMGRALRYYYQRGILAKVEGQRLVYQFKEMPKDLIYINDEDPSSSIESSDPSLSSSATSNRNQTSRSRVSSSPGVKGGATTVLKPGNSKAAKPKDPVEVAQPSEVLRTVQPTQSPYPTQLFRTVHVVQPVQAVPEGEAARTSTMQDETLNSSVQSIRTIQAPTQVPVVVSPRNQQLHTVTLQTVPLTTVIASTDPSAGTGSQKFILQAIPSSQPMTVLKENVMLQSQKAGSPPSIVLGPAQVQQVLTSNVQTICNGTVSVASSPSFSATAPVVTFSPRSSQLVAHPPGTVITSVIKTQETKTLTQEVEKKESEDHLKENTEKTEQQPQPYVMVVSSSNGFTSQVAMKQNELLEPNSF
In another experiment the target is T5, EHF (Homo sapiens, UniProt Q9NZC4 1-300).
T5 sequence: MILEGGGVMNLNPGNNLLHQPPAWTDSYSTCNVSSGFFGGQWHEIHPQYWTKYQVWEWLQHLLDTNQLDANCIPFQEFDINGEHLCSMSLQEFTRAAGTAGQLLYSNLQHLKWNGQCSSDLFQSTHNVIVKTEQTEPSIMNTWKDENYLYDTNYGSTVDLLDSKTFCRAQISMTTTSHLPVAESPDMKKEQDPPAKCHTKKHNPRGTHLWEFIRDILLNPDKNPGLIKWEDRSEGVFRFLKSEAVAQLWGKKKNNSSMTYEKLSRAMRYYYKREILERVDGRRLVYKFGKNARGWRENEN
To be noted: protein: recombinant; tags: N-terminal GST; dsDNA, one strand shown. In outline: as §1

The next experiment has as its target SPI1 (Homo sapiens, UniProt P17947 1-270). To be noted: protein: recombinant; tags: N-terminal GST; dsDNA, one strand shown. The method in brief:
as §1

The target in another experiment is SPIB (Homo sapiens, UniProt Q01892 1-262). To be noted: protein: recombinant; tags: N-terminal GST; dsDNA, one strand shown. In outline:
as §1

The next experiment deals with T6, ELK3 (Homo sapiens, UniProt P41970 1-407).
T6 sequence: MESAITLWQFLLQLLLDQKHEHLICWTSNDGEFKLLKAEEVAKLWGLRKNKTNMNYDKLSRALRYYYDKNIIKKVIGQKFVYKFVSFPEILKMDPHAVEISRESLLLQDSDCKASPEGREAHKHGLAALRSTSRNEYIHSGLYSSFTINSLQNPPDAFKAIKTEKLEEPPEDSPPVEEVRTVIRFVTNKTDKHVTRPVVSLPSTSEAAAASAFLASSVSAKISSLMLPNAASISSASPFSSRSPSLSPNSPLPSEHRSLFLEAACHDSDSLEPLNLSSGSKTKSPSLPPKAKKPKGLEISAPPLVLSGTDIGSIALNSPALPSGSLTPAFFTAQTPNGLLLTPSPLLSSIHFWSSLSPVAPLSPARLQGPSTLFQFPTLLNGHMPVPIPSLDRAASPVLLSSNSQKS
To be noted: protein: recombinant; tags: N-terminal GST; dsDNA, one strand shown. In outline:
as §1

The next experiment addresses T7, FEV (Homo sapiens, UniProt Q99581 1-238).
T7 sequence: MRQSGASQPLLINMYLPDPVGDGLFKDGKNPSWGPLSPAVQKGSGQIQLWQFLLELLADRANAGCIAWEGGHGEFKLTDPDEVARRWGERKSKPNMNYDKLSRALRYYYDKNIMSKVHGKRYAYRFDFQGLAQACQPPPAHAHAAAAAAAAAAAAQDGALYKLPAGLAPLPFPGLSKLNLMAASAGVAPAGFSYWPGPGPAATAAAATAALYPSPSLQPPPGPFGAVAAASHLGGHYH
To be noted: protein: recombinant; tags: N-terminal GST; dsDNA, one strand shown. The method in brief:
as §1

The target of the next experiment is ETV5 (Homo sapiens, UniProt P41161 1-510). To be noted: protein: recombinant; tags: N-terminal GST; dsDNA, one strand shown. The method in brief: as §1
ETV5, sequence (P41161 whole entry): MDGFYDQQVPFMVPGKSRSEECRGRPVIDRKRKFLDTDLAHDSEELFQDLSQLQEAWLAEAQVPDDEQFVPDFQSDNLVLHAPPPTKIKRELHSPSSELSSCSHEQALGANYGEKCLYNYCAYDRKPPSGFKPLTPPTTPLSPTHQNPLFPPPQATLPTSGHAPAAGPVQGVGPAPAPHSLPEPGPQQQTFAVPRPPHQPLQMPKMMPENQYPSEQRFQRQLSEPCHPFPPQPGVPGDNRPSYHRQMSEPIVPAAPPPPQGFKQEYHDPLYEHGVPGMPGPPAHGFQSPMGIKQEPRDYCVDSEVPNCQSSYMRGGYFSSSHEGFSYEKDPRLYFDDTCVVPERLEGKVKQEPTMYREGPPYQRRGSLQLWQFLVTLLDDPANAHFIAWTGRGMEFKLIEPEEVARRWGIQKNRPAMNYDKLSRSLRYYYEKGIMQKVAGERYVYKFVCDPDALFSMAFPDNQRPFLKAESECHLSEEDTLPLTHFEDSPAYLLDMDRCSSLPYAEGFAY
The next experiment deals with HSF1 (Homo sapiens, UniProt Q00613 1-529). The following applies: protein: recombinant; tags: N-terminal GST; chain copies: 3; dsDNA, one strand shown. In outline: as §1
HSF1, sequence (Q00613 whole entry): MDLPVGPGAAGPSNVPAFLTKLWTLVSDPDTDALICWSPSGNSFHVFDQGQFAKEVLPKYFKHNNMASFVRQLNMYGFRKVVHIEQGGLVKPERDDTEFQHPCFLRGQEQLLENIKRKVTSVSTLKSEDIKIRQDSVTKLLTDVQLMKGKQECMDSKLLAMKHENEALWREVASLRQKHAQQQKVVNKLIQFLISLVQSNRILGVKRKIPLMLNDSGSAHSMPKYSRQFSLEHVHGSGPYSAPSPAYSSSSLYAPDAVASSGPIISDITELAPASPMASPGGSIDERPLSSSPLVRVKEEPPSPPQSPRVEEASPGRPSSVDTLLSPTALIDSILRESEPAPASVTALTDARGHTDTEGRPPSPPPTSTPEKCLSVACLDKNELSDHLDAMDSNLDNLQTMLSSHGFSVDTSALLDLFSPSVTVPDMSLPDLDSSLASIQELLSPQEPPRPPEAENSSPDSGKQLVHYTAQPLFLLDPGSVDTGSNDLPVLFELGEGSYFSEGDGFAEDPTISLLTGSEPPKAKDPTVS
Another experiment concerns the target T8, SPIC (Homo sapiens, UniProt Q8N5J4 1-248).
T8 sequence: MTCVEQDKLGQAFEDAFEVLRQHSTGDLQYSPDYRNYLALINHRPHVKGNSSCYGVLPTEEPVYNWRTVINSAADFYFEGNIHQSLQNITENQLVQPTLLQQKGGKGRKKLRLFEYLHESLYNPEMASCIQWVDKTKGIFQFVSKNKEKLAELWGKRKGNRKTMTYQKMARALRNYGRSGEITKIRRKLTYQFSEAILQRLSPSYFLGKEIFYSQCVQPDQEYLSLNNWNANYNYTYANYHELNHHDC
The following applies: protein: recombinant; tags: N-terminal GST; dsDNA, one strand shown. In outline: as §1

In another experiment the target is ELF4 (Homo sapiens, UniProt Q99607 1-663). The following applies: protein: recombinant; tags: N-terminal GST; dsDNA, one strand shown. The method in brief:
as §1

The target of another experiment is T9, ELK4 (Homo sapiens, UniProt P28324-2 1-405).
T9 sequence: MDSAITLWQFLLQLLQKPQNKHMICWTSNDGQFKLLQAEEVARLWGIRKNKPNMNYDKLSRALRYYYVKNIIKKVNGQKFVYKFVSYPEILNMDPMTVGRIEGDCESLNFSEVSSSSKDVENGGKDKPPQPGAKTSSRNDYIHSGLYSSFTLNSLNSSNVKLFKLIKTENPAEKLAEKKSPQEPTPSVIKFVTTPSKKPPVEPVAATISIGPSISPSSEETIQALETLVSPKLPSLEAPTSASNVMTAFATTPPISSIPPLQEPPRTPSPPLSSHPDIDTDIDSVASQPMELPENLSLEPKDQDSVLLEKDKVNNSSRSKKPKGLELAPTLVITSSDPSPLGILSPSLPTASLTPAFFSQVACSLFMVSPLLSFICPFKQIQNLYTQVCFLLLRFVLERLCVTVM
The following applies: protein: recombinant; tags: N-terminal GST; dsDNA, one strand shown. The method in brief: as §1

The next experiment has as its target T10, ETV2 (Homo sapiens, UniProt O00321 1-342).
T10 sequence: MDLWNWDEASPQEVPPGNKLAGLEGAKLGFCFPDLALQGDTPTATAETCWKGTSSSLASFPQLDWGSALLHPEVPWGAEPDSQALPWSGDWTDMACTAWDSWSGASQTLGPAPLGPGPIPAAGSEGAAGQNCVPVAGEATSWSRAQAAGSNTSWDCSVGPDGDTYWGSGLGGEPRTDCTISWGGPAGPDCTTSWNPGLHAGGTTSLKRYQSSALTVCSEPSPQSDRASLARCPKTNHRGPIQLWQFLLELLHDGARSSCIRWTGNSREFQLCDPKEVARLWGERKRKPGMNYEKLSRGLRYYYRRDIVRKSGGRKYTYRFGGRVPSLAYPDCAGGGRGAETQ
To be noted: protein: recombinant; tags: N-terminal GST; dsDNA, one strand shown. The method in brief: as §1

A further experiment concerns the target T11, ELF3 (Homo sapiens, UniProt P78545 1-371).
T11 sequence: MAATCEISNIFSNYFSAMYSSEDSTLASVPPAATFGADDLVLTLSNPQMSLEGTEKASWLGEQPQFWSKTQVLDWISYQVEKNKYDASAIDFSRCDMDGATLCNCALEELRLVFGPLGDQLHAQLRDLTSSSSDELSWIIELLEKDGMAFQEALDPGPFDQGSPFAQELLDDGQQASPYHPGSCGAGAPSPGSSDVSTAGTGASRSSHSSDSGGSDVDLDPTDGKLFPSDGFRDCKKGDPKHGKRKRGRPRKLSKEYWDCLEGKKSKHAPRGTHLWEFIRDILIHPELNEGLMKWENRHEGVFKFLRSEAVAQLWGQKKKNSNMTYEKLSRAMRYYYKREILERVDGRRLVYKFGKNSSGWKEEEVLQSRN
To be noted: protein: recombinant; tags: N-terminal GST; dsDNA, one strand shown. In outline:
as §1

In the next experiment the target is CRX (Homo sapiens, UniProt O43186 1-299). To be noted: protein: recombinant; tags: N-terminal GST; dsDNA, one strand shown. In outline: as §1
CRX, sequence (O43186 whole entry): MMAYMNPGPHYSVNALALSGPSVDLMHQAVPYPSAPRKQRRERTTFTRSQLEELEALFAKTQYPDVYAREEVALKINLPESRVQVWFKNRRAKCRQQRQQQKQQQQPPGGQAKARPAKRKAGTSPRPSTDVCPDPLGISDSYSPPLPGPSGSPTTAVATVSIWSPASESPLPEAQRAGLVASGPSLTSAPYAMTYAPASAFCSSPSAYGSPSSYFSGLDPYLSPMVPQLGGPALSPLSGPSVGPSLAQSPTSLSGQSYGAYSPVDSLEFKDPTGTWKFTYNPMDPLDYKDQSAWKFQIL
The next experiment concerns the target ETV1 (Homo sapiens, UniProt P50549 1-477). To be noted: protein: recombinant; tags: N-terminal GST; dsDNA, one strand shown. The method in brief: as §1

ELF4, sequence (Q99607 whole entry): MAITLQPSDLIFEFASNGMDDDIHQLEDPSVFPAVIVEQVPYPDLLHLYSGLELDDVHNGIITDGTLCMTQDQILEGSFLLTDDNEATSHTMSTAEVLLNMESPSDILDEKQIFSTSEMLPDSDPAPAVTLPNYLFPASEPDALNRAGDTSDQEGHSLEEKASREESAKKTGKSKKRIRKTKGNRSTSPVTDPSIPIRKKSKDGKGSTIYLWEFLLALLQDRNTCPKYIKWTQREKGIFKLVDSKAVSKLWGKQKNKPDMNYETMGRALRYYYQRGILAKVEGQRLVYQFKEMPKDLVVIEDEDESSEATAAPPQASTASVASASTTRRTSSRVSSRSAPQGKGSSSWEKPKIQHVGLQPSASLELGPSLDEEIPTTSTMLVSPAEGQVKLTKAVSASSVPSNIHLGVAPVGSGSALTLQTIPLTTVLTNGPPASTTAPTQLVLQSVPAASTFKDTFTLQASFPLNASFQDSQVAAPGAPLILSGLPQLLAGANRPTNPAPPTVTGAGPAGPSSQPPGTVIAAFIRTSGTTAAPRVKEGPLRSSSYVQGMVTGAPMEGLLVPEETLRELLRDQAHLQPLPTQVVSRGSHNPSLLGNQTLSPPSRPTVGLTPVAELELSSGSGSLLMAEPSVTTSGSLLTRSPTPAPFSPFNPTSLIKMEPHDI
SPIB, sequence (Q01892 whole entry): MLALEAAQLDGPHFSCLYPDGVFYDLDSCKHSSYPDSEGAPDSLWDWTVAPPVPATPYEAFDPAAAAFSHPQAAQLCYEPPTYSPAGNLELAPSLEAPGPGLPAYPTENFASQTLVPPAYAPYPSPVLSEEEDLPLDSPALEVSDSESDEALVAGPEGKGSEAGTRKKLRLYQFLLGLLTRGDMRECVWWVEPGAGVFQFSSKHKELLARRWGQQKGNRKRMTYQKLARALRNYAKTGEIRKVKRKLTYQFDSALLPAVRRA
ETV1, sequence (P50549 whole entry): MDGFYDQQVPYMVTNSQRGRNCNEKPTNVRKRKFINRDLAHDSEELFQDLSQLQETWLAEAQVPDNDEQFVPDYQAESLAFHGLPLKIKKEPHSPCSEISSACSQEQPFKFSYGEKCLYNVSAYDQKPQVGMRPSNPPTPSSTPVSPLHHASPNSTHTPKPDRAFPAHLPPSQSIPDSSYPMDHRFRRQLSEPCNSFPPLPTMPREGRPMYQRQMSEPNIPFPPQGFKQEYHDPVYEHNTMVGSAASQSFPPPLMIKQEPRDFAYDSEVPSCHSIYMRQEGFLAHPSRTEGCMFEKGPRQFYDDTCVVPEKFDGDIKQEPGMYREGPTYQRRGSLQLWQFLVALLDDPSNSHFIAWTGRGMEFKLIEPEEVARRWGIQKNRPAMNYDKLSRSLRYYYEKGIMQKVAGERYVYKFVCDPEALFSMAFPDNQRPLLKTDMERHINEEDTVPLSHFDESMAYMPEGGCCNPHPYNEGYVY

For TGCACT, the binding signal in the experiment with FLI1 is 1.37 fold enrichment (6-mer frequency, TF over GST control); in the experiment with ELK1 it was 1.58 fold enrichment (6-mer frequency, TF over GST control); with GABPA, 1.4 fold enrichment (6-mer frequency, TF over GST control); with ERG it was 1.43 fold enrichment (6-mer frequency, TF over GST control); with ELF1 it was 1.42 fold enrichment (6-mer frequency, TF over GST control); with EHF, 1.3 fold enrichment (6-mer frequency, TF over GST control). Also, the binding signal with SPI1 was 1.68 fold enrichment (6-mer frequency, TF over GST control); with SPIB, 1.21 fold enrichment (6-mer frequency, TF over GST control); with ELK3, 1.26 fold enrichment (6-mer frequency, TF over GST control); in the experiment with FEV it was 1.51 fold enrichment (6-mer frequency, TF over GST control); with ETV5, 1.37 fold enrichment (6-mer frequency, TF over GST control); with HSF1, 1.02 fold enrichment (6-mer frequency, TF over GST control). Besides, the binding signal in the experiment with SPIC is 1.33 fold enrichment (6-mer frequency, TF over GST control); with ELF4, 1.33 fold enrichment (6-mer frequency, TF over GST control); with ELK4, 1.31 fold enrichment (6-mer frequency, TF over GST control); in the experiment with ETV2, 1.46 fold enrichment (6-mer frequency, TF over GST control); with ELF3 it was 1.55 fold enrichment (6-mer frequency, TF over GST control); in the experiment with CRX, 1.06 fold enrichment (6-mer frequency, TF over GST control). Further, the binding signal with ETV1 was 1.33 fold enrichment (6-mer frequency, TF over GST control).
